This is an account of results in article PMC7862700, “An all-to-all approach to the identification of sequence-specific readers for epigenetic DNA modifications on cytosine”.

Common to all, as to assay: DAPPL (digital affinity profiling via proximity ligation, sequencing); 10 mM Tris-HCl pH 7.5, 50 mM NaCl, 1 mM DTT, 4% glycerol, room temperature, 30 min; GST-TFs on glutathione beads, 16-mer random dsDNA library, 0.1% formaldehyde crosslink after washing; high values mean tight binding
What all share (conditions): protein: recombinant; tags: N-terminal GST; dsDNA, one strand shown

In assay [1] the target is T1, FLI1 (Homo sapiens, UniProt Q01543 1-452).
T1 sequence: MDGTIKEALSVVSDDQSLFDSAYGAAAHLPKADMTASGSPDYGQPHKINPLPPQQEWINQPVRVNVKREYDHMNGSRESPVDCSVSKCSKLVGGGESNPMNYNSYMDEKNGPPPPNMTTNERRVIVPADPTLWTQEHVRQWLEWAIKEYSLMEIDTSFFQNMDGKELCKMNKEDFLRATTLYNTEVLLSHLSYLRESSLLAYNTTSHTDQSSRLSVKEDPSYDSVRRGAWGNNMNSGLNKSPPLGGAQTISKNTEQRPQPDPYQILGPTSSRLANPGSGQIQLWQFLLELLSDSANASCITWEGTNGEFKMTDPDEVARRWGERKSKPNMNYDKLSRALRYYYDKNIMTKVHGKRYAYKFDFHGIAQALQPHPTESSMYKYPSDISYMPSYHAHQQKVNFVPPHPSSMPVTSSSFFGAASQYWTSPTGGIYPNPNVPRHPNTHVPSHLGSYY
In short, it runs like this: (§1)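 Binding signal is given per hexamer as its read frequency for a factor divided by its frequency in the tag-only sample. GST-fused human transcription factors were expressed in yeast, captured on glutathione beads, barcoded with DNA and pooled with that sample, then incubated with 200 nmole of a 16-mer random double-stranded DNA library in Tris/NaCl/DTT/glycerol buffer for 30 min at room temperature. The pools were then washed, crosslinked, proximity-ligated, amplified by PCR and sequenced on an Illumina NextSeq500.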

Assay [2] deals with T2, ELK1 (Homo sapiens, UniProt P19419 1-428).
T2 sequence: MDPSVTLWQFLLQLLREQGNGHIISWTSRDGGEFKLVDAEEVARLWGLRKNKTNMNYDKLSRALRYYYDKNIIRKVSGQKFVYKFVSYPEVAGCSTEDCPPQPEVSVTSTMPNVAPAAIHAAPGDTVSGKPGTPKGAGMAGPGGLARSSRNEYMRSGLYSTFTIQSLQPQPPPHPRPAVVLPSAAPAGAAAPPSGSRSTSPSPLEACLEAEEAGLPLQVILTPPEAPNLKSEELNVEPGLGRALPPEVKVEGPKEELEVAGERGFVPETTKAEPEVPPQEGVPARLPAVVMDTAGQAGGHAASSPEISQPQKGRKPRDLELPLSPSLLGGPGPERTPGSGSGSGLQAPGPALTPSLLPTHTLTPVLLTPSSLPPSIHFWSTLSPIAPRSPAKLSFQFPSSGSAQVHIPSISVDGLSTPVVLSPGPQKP
In short, it runs like this: as §1

Assay [3] deals with T3, GABPA (Homo sapiens, UniProt Q06546 1-454).
T3 sequence: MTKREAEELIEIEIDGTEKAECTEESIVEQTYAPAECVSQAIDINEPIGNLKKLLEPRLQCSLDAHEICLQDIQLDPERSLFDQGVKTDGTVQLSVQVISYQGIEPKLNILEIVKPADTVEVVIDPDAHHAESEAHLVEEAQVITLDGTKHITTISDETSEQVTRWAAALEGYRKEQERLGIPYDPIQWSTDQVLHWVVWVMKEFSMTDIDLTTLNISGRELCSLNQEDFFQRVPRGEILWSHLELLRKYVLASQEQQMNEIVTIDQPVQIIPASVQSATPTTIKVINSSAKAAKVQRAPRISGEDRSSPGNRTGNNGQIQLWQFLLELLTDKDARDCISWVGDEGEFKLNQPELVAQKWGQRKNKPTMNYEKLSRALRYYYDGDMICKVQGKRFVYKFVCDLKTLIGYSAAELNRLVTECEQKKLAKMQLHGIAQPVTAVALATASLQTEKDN
In short, it runs like this: as §1

The target in assay [4] is T4, ERG (Homo sapiens, UniProt P11308 1-479).
T4 sequence: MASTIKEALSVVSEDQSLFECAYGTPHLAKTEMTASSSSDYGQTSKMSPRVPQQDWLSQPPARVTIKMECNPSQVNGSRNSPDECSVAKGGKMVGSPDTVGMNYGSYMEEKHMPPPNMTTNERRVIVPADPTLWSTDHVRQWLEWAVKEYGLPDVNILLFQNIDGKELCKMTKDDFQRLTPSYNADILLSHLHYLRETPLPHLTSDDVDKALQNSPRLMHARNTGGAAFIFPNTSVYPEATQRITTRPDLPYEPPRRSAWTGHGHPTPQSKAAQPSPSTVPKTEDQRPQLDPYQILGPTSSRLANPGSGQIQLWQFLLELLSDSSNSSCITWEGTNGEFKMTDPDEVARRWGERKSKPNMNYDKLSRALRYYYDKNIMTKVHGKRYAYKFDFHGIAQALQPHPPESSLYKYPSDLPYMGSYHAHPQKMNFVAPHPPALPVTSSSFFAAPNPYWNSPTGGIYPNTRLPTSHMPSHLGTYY
In short, it runs like this:
as §1

In assay [5] the target is ELF1 (Homo sapiens, UniProt P32519 1-619). The procedure, abridged:
as §1

The target in assay [6] is T5, EHF (Homo sapiens, UniProt Q9NZC4 1-300).
T5 sequence: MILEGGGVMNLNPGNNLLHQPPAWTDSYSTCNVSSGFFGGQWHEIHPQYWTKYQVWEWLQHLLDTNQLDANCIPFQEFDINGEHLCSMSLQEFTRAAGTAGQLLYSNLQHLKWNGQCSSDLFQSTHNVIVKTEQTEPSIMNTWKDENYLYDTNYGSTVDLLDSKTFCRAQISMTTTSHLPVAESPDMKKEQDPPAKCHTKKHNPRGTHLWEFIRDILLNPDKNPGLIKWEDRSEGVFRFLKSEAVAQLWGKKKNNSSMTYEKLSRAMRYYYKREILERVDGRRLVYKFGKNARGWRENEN
In short, it runs like this:
as §1

In assay [7] the target is SPI1 (Homo sapiens, UniProt P17947 1-270). The procedure, abridged:
as §1

Assay [8] concerns the target SPIB (Homo sapiens, UniProt Q01892 1-262). In short, it runs like this:
as §1

Assay [9] addresses T6, ELK3 (Homo sapiens, UniProt P41970 1-407).
T6 sequence: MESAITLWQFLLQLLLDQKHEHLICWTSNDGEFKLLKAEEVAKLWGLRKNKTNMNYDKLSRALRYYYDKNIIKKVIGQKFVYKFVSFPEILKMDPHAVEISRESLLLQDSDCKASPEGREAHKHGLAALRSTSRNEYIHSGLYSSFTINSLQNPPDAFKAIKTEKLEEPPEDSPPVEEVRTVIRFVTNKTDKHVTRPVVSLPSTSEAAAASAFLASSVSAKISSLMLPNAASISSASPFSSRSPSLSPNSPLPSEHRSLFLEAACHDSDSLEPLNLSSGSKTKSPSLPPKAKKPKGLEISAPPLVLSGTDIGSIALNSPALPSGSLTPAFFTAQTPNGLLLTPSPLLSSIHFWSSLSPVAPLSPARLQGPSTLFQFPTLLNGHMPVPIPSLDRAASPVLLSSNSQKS
The procedure, abridged: as §1

Assay [10] has as its target T7, FEV (Homo sapiens, UniProt Q99581 1-238).
T7 sequence: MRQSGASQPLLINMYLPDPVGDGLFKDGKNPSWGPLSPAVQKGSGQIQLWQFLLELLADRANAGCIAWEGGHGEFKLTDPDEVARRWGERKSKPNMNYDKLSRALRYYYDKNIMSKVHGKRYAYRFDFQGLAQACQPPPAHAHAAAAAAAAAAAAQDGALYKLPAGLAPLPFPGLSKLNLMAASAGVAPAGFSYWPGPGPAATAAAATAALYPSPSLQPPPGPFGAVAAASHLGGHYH
The procedure, abridged:
as §1

In assay [11] the target is ETV5 (Homo sapiens, UniProt P41161 1-510). The procedure, abridged: as §1
The target of assay [12] is T8, SPIC (Homo sapiens, UniProt Q8N5J4 1-248).
T8 sequence: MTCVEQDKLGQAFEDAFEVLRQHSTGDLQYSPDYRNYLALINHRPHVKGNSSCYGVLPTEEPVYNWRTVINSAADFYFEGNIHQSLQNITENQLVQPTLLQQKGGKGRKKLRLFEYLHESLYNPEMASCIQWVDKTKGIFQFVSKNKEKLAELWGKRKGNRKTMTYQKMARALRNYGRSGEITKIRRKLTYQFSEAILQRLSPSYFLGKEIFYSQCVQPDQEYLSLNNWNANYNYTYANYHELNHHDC
In short, it runs like this:
as §1

The target of assay [13] is ELF4 (Homo sapiens, UniProt Q99607 1-663). The procedure, abridged:
as §1

The target in assay [14] is T9, ELK4 (Homo sapiens, UniProt P28324-2 1-405).
T9 sequence: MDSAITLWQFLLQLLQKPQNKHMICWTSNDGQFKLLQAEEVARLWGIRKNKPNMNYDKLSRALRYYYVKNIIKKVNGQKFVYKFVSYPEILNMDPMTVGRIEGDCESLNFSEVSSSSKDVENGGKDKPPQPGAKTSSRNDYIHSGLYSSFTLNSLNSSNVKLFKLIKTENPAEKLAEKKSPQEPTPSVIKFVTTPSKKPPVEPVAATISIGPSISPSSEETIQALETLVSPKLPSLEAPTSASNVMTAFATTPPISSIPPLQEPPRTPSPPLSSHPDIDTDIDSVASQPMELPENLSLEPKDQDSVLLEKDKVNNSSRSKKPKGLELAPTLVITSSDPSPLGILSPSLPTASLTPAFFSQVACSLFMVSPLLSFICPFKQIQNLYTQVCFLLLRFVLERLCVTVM
The procedure, abridged: as §1

Assay [15] addresses T10, ETV2 (Homo sapiens, UniProt O00321 1-342).
T10 sequence: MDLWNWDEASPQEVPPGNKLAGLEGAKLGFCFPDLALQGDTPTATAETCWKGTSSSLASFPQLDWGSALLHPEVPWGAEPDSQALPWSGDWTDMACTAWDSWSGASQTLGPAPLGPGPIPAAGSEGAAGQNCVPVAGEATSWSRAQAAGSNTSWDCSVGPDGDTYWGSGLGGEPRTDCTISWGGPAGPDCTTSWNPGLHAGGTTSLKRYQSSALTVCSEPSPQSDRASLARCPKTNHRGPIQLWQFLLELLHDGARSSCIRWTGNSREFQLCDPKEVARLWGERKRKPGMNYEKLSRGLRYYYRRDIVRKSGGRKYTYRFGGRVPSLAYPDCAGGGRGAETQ
In short, it runs like this: as §1

The target in assay [16] is ETV1 (Homo sapiens, UniProt P50549 1-477). In short, it runs like this:
as §1

For assay [17], the target named is T11, ELF3 (Homo sapiens, UniProt P78545 1-371).
T11 sequence: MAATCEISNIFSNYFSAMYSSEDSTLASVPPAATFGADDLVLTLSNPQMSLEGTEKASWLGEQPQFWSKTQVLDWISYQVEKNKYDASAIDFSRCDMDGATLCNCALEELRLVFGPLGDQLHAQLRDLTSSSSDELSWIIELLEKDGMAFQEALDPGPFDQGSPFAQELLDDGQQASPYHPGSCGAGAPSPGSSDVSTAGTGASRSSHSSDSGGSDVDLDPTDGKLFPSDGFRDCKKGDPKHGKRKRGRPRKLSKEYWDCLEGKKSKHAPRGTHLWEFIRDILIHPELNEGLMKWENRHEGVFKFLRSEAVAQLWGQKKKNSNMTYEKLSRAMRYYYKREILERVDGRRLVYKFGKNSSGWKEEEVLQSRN
The procedure, abridged: as §1

The target of assay [18] is CRX (Homo sapiens, UniProt O43186 1-299). The procedure, abridged:
as §1

Chain of ELF4 (Q99607 whole entry): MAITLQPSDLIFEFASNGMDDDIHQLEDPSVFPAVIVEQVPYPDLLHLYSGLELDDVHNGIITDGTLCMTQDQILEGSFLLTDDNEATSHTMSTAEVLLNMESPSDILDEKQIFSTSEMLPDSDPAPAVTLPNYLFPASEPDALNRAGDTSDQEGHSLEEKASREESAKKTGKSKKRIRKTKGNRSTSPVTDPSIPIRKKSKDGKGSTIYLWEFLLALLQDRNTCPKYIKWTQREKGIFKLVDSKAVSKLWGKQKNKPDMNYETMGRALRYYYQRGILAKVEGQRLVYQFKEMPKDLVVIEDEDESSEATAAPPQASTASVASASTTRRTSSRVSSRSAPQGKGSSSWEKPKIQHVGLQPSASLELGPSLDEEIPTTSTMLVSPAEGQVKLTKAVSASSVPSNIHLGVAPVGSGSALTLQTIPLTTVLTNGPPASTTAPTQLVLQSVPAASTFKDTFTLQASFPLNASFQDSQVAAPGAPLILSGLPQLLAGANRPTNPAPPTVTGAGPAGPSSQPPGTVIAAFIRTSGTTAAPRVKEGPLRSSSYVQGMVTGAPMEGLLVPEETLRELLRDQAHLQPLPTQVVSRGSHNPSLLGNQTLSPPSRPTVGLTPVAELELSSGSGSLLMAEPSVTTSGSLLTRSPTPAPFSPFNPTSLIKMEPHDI
Chain of ETV1 (P50549 whole entry): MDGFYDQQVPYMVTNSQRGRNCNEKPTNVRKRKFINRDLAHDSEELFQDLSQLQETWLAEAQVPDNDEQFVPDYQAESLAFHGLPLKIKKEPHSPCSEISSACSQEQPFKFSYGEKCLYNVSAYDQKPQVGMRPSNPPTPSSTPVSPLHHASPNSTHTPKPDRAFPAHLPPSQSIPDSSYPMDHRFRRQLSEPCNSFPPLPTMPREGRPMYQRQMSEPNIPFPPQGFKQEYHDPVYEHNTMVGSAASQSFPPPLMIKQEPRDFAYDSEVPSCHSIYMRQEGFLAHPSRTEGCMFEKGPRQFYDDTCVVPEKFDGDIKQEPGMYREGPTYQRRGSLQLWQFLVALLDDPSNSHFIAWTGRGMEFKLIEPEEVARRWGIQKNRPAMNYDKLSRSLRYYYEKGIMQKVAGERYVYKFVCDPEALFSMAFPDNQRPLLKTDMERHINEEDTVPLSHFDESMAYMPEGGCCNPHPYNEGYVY
Chain of ELF1 (P32519 whole entry): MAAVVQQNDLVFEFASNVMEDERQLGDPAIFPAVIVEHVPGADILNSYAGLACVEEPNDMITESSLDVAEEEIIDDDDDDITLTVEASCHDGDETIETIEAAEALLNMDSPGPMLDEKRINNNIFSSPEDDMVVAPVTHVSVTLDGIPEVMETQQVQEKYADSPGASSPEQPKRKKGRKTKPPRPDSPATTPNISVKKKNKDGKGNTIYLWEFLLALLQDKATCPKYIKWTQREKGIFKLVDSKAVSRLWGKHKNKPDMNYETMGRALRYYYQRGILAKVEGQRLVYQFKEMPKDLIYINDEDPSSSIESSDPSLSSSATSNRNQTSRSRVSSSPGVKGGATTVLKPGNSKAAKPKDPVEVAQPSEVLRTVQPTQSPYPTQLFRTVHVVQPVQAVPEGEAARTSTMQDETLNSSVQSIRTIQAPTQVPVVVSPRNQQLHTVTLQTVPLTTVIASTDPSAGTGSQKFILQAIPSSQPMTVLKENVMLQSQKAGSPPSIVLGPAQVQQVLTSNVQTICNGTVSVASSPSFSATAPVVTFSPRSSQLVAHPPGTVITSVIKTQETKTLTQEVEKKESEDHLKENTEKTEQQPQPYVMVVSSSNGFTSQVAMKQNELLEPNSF
Chain of SPIB (Q01892 whole entry): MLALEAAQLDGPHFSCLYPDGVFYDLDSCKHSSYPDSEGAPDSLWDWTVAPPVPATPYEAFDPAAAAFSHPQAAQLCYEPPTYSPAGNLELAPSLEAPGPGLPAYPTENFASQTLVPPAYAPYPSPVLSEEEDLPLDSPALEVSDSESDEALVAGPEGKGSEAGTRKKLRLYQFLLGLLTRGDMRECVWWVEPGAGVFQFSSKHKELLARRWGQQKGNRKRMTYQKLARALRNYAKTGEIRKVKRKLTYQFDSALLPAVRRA
Chain of ETV5 (P41161 whole entry): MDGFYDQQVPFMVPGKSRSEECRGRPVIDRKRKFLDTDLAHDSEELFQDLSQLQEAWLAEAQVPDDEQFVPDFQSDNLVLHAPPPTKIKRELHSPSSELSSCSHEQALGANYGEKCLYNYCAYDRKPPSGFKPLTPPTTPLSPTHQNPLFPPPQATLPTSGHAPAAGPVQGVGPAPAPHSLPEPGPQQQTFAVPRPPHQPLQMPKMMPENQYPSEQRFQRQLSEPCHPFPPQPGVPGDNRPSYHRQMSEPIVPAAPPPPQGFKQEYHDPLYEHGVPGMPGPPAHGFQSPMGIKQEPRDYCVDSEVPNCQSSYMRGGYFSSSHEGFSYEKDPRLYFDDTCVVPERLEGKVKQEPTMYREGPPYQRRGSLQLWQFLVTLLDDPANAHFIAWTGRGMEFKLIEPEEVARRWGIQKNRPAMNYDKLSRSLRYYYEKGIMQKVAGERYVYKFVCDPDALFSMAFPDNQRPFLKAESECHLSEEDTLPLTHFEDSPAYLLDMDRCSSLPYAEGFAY
Chain of CRX (O43186 whole entry): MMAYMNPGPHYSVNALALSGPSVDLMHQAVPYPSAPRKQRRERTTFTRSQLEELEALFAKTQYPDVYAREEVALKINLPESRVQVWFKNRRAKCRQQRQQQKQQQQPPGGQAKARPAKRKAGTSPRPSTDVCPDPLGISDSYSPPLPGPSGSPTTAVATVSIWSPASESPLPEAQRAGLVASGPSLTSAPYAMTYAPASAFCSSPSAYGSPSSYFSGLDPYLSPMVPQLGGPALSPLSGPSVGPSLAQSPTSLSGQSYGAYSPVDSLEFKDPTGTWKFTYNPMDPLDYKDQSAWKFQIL

Regarding ACGCAC, the binding signal in assay [1] is 1.06 fold enrichment (6-mer frequency, TF over GST control); in assay [2], 1.09 fold enrichment (6-mer frequency, TF over GST control); in [3], 1.04 fold enrichment (6-mer frequency, TF over GST control); in assay [4] it was 1.02 fold enrichment (6-mer frequency, TF over GST control); in assay [5] it was 1.06 fold enrichment (6-mer frequency, TF over GST control); in assay [6] it was 1.03 fold enrichment (6-mer frequency, TF over GST control). Moreover, the binding signal was 1.03 fold enrichment (6-mer frequency, TF over GST control) in assay [7]; 1.07 fold enrichment (6-mer frequency, TF over GST control) in [8]; 1.09 fold enrichment (6-mer frequency, TF over GST control) in assay [9]; 1.05 fold enrichment (6-mer frequency, TF over GST control) in assay [10]; 1.09 fold enrichment (6-mer frequency, TF over GST control) in [11]; 1.01 fold enrichment (6-mer frequency, TF over GST control) in assay [12]. For the same sequence, the binding signal in assay [13] is 1.05 fold enrichment (6-mer frequency, TF over GST control); in [14] it was 1.06 fold enrichment (6-mer frequency, TF over GST control); in assay [15], 1.22 fold enrichment (6-mer frequency, TF over GST control); in assay [16] it was 1.1 fold enrichment (6-mer frequency, TF over GST control).
In the case of ATGTTG, the binding signal in [1] was 1.31 fold enrichment (6-mer frequency, TF over GST control); in [2] it was 1.26 fold enrichment (6-mer frequency, TF over GST control); in assay [3], 1.22 fold enrichment (6-mer frequency, TF over GST control); in [4], 1.26 fold enrichment (6-mer frequency, TF over GST control); in [5] it was 1.35 fold enrichment (6-mer frequency, TF over GST control); in assay [6] it was 1.21 fold enrichment (6-mer frequency, TF over GST control). Moreover, the binding signal in assay [7] was 1.3 fold enrichment (6-mer frequency, TF over GST control); in assay [8] it was 1.18 fold enrichment (6-mer frequency, TF over GST control); in assay [9], 1.21 fold enrichment (6-mer frequency, TF over GST control); in [10], 1.21 fold enrichment (6-mer frequency, TF over GST control); in assay [11], 1.3 fold enrichment (6-mer frequency, TF over GST control); in assay [12], 1.1 fold enrichment (6-mer frequency, TF over GST control). In addition, the binding signal is 1.2 fold enrichment (6-mer frequency, TF over GST control) in assay [13]; 1.25 fold enrichment (6-mer frequency, TF over GST control) in assay [14]; 1.11 fold enrichment (6-mer frequency, TF over GST control) in assay [17]; 1.04 fold enrichment (6-mer frequency, TF over GST control) in assay [18]; 1.32 fold enrichment (6-mer frequency, TF over GST control) in assay [16].
